# Laboratory results: PubChem BioAssay AID1259312 (Keith Lab, Institute of Cancer Science, University of …, 2017)
# The campaign covered roughly 4,500 compounds. About 200 (4.4%) were called active. Only a selection was taken, and actives are over-represented in it overall. A number with no mark means an inactive call.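 How the source made its calls: active means cell survival measured by absorbance rises more than 2.5-fold over infected cells without compound; inactive means the rest.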
# Test: survival after telomere uncapping, modulators, primary screen, cell-based (AID 1259312);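 further: virus expresses mutant telomerase RNA that uncaps telomeres and kills cells; compound added 2 days after infection so exposure lasts 3 days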
# Conditions: HCT116 + Ad-hTR-mut, MTT, 5 d; at 10 µM, stronger effect = higher value
row,Compound,fold change
1,CCOC1(C)OC2CCC(CC)OC2O1 (centres undefined),1.54
2,Cn1c(SCc2nc3ccc([N+](=O)[O-])cc3[nH]2)nc2ccccc21,-1.29
3,O=[N+]([O-])c1ccc2nc(CSc3nc4ccc(Br)cc4[nH]3)[nH]c2c1,3.33 (active)
4,O=[N+]([O-])c1cc(CN2CCCC2)c2cccnc2c1O,3.06 (active)
5,Nn1c(-c2cccs2)nc2ccccc2c1=O,-1.03
6,O=[N+]([O-])c1ccc(O)c(N=Cc2cc(Br)cc(Br)c2O)c1,active
7,O=C(C1=C(O)C(=O)N(CCN2CCOCC2)C1c1ccco1)c1ccco1 (centres undefined),-1.73
8,O=[N+]([O-])c1cc(Br)cc(C=Nc2ccc(N=Cc3cc(Br)cc([N+](=O)[O-])c3O)cc2)c1O,inactive
9,CN=C1/C(=N/O)C=CC2CCCCC12 (centres undefined),inactive
10,Cc1ccc(S(=O)(=O)NC2CCCC2)cc1,-1.31
11,O=C1NC(=S)N/C1=C/c1c(F)cccc1Cl,1.33
12,O=C(Nc1nonc1NC(=O)c1ccc2c(c1)OCO2)c1ccc2c(c1)OCO2,-1.22
13,O=S(=O)(NCCn1cccc1)c1ccc2ccccc2c1,1.09
14,O=C(CCn1cnnn1)Nc1nc2cc(OC(F)(F)F)ccc2s1,1.2
15,CN1C(=O)C2(C(C#N)=C(N)Oc3c2c(=O)n(C)c(=O)n3C)c2ccccc21 (centres undefined),-1.14
16,NC(=O)CSc1nnc(SCC(N)=O)s1,-3.2
17,COc1cc2c(cc1N=Cc1cc(Br)ccc1O)oc1ccccc12,inactive
18,CC(C)c1ccc(C2[C@H]3CN(C)CC=C3C(C#N)=C(N)C2(C#N)C#N)cc1 (some centres undefined),2.14
19,Fc1ccc(-c2nc3sc(-c4ccc(F)cc4)nc3s2)cc1,-2.41
20,O=C1c2ccc(Br)cc2C(=O)N1CNc1ccc(Br)cc1,2.94 (active)
21,O=C1c2cccc(Cl)c2C(=O)c2cccc(Cl)c21,-1.08
22,CC(=O)[C@H]1CC[C@H]2[C@@H]3CCC4=CC(=O)CC[C@]4(C)[C@H]3CC[C@]12C,1.4
23,N#C/C(=C/c1ccncc1)C(N)=S,-1.8

row,Compound,fold change
1,Oc1ccc(Br)c(C=Nc2ccc(-c3ccc(N=Cc4cc(Br)ccc4O)cc3)cc2)c1,active
2,O=S(=O)(Nc1cc(Cl)cc(Cl)c1)c1ccc(Cl)cc1,4.93 (active)
3,S=c1[nH]nc(COc2ccccc2)n1-c1ccccc1,1.72
4,Cn1cc(/C=C2\C(=O)NC(=S)N(c3ccc(Br)cc3)C2=O)c2ccccc21,-1.42
5,CC(C)OC(=O)/C(C#N)=C\c1cccn1C,-3.04
6,O=C1CC(c2cc3c(cc2Br)OCO3)c2ccc3ccccc3c2N1 (centres undefined),1.01
7,CC1(C)CC(NC(=O)C(=O)NC2CC(C)(C)NC(C)(C)C2)CC(C)(C)N1,4.26 (active)
8,OC(c1nc2ccccc2[nH]1)C(O)c1nc2ccccc2[nH]1 (centres undefined),3.31 (active)
9,N#Cc1c(N)nc2c(c1-c1cccc(Br)c1)CCCCC2,-1.02
10,O=C1/C(=C/c2c(N3CCOCC3)nc3ccccn3c2=O)SC(=S)N1CC1CCCO1 (centres undefined),-1.1
11,CCCCc1sc(-c2c(C#N)c(N)nc3c2CCCC3)cc1[N+](=O)[O-],-2.22
12,O=C(COc1ccccc1)N=Nc1c(O)[nH]c2ccccc12,inactive
13,Cc1[nH]nc2c1C1(C(=O)Nc3cc(Br)ccc31)C(C#N)=C(N)O2 (centres undefined),3.96 (active)
14,Cc1ccc(C(c2c(C)[nH]n(-c3ccccc3)c2=O)c2c(C)[nH]n(-c3ccccc3)c2=O)o1,1.83
15,Cn1nccc1C(=O)O,3.48 (active)
16,O=[N+]([O-])c1ccc(Nc2ccc3c(c2)OCCO3)nc1,-1.85
17,CCOC(=O)c1csc(N)n1,2.59 (active)
18,O=S(=O)(O)c1ccc(-c2nnc(-c3ccccn3)nc2-c2ccc(S(=O)(=O)O)o2)o1,-1.16
19,O=c1c(C=NCc2cccs2)c(C(F)(F)F)[nH]n1-c1nc2ccccc2s1,inactive
20,CN=C1S/C(=C/c2ccc(C)o2)C(=O)N1C,-1.34
21,CCOc1ccc(-n2c(C)cc(C(=S)N3CCOCC3)c2C)cc1,-3.28
22,CN(Cc1cc(Br)cc(Br)c1N)C1CCCCC1,-1.39
23,Oc1ccc2c(c1)c1c3n2CCNC3CCC1 (centres undefined),-1.09

row,Compound,fold change
1,O=C(O)CCCn1c(O)c(/C=C2/C=c3ccccc3=NC2=O)sc1=S,active
2,Nc1ccc(N2CCOCC2)c(Cl)c1,4.13 (active)
3,Clc1nc2nonc2nc1Nc1ccc(Br)cc1,-1.13
4,NCc1cc(C(F)(F)F)cc(C(F)(F)F)c1,-1.11
5,N#CC1=C(N)C(C#N)(C#N)C(c2ccc(Cl)cc2Cl)C2CCCC=C12 (centres undefined),-4.43
6,O=C(Nc1sc2c(c1C(=O)O)CCCCC2)c1cccs1,-1.49
7,Cc1c(C(=O)OC(C)C)sc(NC(=O)C(F)(F)C(F)(F)C(F)(F)C(F)(F)F)c1C(=O)OC(C)C,-1.73
8,NC(CC(=O)O)C(=O)O (centres undefined),1.14
9,CCCCc1ccc(-c2c(C#N)c(N)nc3c2CCCCCC3)s1,-4.8
10,C=CCN(CC=C)C(=O)Cc1cccs1,-1.46
11,NC(=O)CSc1cccc2cccnc12,-2.76
12,CC12CC3CC(C)(C1)CC(CC(=O)NCC14CC5CC(CC(C5)C1)C4)(C3)C2,3.05 (active)
13,Oc1ccc(Br)cc1/C=N/c1nccs1,inactive
14,O=C1Nc2ccccc2C1=Nc1cccc(Cl)c1,inactive
15,Cc1cc(C)c(CSc2nc(C)cc(=O)[nH]2)c(C)c1,inactive
16,N[C@@H](CSCC(=O)O)C(=O)O,2.87 (active)
17,OCCN=Cc1c(O)ccc2ccccc12,inactive
18,O=c1[nH]c(O)c(C=Nc2cc(Cl)ccc2O)c(=O)[nH]1,inactive
19,CC(=O)c1c(O)c(C)c(O)c2c1OC1=CC(=O)C(C(C)=O)C(=O)[C@@]12C (some centres undefined),-1.06
20,Cc1csc(NC(=O)c2ccnn2C)n1,1.09
21,CC[C@H](/C=C/[C@@H](C)[C@H]1CC[C@H]2[C@@H]3CC=C4C[C@@H](O)CC[C@]4(C)[C@H]3CC[C@]12C)C(C)C,-1.34
22,Cc1cc(C)nc(/N=C(/N)Nc2ccc(C)c([N+](=O)[O-])c2)n1,-1.56
23,S=c1[nH]nc(CCc2ccccc2)n1Cc1ccccc1,1.25

row,Compound,fold change
1,Cc1ccc(C)n1-c1ccc(NC2CCCC2)c([N+](=O)[O-])c1,-1.34
2,NC(=S)NCCC[C@H](N)C(=O)O,1.05
3,COc1cc(C(c2ccccc2)(c2ccccc2)c2ccccc2)cc2c1NC(C)(C)C=C2C,2.23
4,COc1ccc(-c2cc(=O)c3ccc(O)cc3o2)cc1,-1.7
5,O=c1oc(-c2cccc(F)c2)nc2ccc(Br)cc12,-1.47
6,CC(=O)C(C(C)=O)C(C(C)=O)C(C)=O,3.14 (active)
7,O=[N+]([O-])c1ccc(Nc2ccc(O)cc2)c([N+](=O)[O-])c1,-1.07
8,CCC(C)C(NC(C)=O)C(=O)O (centres undefined),1.28
9,Clc1ccccc1/C=C/c1nnc(-c2ccccc2Cl)o1,-1.03
10,COc1cc2c(cc1OC)CC1(C2)c2ccccc2CN1C,-1.34
11,S=c1nc(-c2ccccc2Cl)[nH][nH]1,-1.2
12,CCN(C(=O)Cc1cccs1)C1CCCCC1,-1.09
13,NC(CCCC(N)C(=O)O)C(=O)O (centres undefined),-1.27
14,NCCCN1CCc2ccccc21,-1.28
15,CS(=O)(=O)Nc1ccc2c3c(cccc13)CC2,2.67 (active)
16,CCSc1ccc(Sc2ccc(SCC)s2)s1,-1.05
17,O=C(NCCOC1=NS(=O)(=O)c2ccccc21)C(=O)Nc1ccccc1,1.05
18,O=C(CCCOc1ccc(Cl)cc1Cl)Nn1cnnc1,2.83 (active)
19,O=C1C2C3CC(C(Br)C3Br)C2C(=O)N1c1ccc(Br)cc1 (centres undefined),1.06
20,CN(C)C(=O)CSc1nnc(N)s1,3.85 (active)
21,NCCCNc1ccc([N+](=O)[O-])cc1Cl,1.09
22,NC(=O)c1[nH]ncc1[N+](=O)[O-],1.08
23,c1csc(-c2nc3sc(-c4cccs4)nc3s2)c1,-2.65

row,Compound,fold change
1,S=c1[nH]ccn1-c1ccccc1,1.02
2,CC(CC(=O)O)n1ccnc1 (centres undefined),1.78
3,O=S(=O)(c1ccccc1)N1CCN(c2ccccc2)CC1,-1.03
4,CCc1sc(/C=C(/C#N)C(=O)OC)cc1[N+](=O)[O-],-2.59
5,COc1ccc(OC)c(N=Cc2cc(Br)ccc2O)c1,active
6,Nc1nnc(SCC(=O)N2CCCC2)s1,1.32
7,COc1ccc(Oc2coc3cc(O)ccc3c2=O)cc1,-2.75
8,CCCCC(CC)C(=O)N(CC#N)CC#N (centres undefined),-1.13
9,O=S(=O)(Nc1ccc(S(=O)(=O)Nc2ccccc2Cl)cc1)c1ccc2c(c1)OCCO2,-1.07
10,O=C1CC(c2ccccc2)CC2=C1C(c1ccc(OC(F)(F)F)cc1)Nc1ccccc1N2 (centres undefined),-1.06
11,Cn1c2c(c(=O)[nH]c1=O)C(c1ccccc1)C1=C(N2)c2ccccc2C1=O (centres undefined),-6.31
12,Fc1ccccc1CSC1=NCCN1,3.44 (active)
13,c1ccc2c(c1)[nH]c1nc3nnnn3nc12,active
14,Cc1cc(C)c(O)c(C(CC(C)C)c2cc(C)cc(C)c2O)c1,-4.02
15,O=C(O)/C=C/c1ccc(F)c(Br)c1,-1.15
16,C=CCn1c(-c2ccc(Cl)cc2Cl)n[nH]c1=S,1.34
17,CCOC(=O)c1ccc(C2C(C#N)=C(N)Oc3cc(C)oc(=O)c32)o1 (centres undefined),-1.07
18,O=S(=O)(NCC1CCCO1)c1ccc(Br)cc1 (centres undefined),3.1 (active)
19,O=C(COc1ccc(Cl)cc1Cl)NCC1CCCO1 (centres undefined),-1.41
20,CC(C)(C)c1cc(Cl)cc(Cc2cc(C(C)(C)C)c(O)c(C(C)(C)C)c2)c1O,-1.42
21,O=[N+]([O-])c1cc(Cl)c2cccnc2c1O,2
22,C(=C/c1ccccc1)/CN1CCN(Cn2nnc3ccccc32)CC1,-1.33
